Data taken from PubChem BioAssay AID1443 (Sanford-Burnham Center for Chemical Genomics, 2008).
About 880 (0.4%) of roughly 220,000 compounds were called active.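 Rule for the calls: active = cell killing above 50% in the first pass at 4 µM, then a duplicate retest at 5 µM averaging 50% or more; inactive = the rest.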 The full list was thinned out, with actives kept by preference.

Assay: compounds killing PPC-1 cancer cells with TRAIL present, primary screen, TRAIL potentiator project, ATPLite luminescence, uHTS (AID 1443);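 note: plate controls were cells with TRAIL plus DMSO for no effect and medium-only wells lacking cells for full effect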
Conditions: PPC-1 cells + TRAIL, ATPLite viability luminescence, stronger effect = higher value; at 4 µM unless noted

| SMILES | cell killing (% activity) |
| --- | --- |
| CC(=O)c1cc(-c2ccccc2)n(CC(=O)NC2CCCCC2)c1C | 6.9% (inactive) |
| COc1cc(SC)ccc1C(=O)Nc1nc(C)cs1 | 96% [at 5 µM] (active) |
| O=[N+]([O-])c1ccc(N2CCN(S(=O)(=O)c3ccccc3)CC2)cc1N1CCc2ccccc2C1 | 8.9% (inactive) |
| CC(CNC(=O)c1ccc(N)cc1)NC(=O)c1ccc(N)cc1 (stereo unspecified) | 15.7% (inactive) |
| COc1ccc(-c2csc(Nc3ccccn3)n2)cc1 | 26.9% (inactive) |
| COc1ccc(Cn2c(O)c(/C=C3/C=CC=N3)c(=O)[nH]c2=O)cc1 | 5.9% (inactive) |
| Cc1cc(-n2cnc(-c3cn(C)nc3C)n2)no1 | -10.4% (inactive) |
| O=C(COC(=O)c1ccc(Cl)nc1)NCc1ccc2c(c1)OCO2 | -2.9% (inactive) |
| COc1cccc(/C=N/NC(=O)c2[nH]nc3c2CCc2ccccc2-3)c1O | 57.1% (active) |
| COc1ccc2cc(-c3[nH]ncc3CNCCn3nc(C)cc3C)ccc2c1 | 0.6% (inactive) |
| O=C(O)/C(=C/c1cccnc1)NC(=O)c1ccccc1 | 9% (inactive) |
| COc1ccc(NC(=O)C2CCC(CNc3c(N4CCCCC4)c(=O)c3=O)CC2)c(OC)c1 (stereo unspecified) | -39.4% (inactive) |
| COc1ccc(OC)c(C(=O)c2ccc(Cl)cc2)c1 | -11.3% (inactive) |
| COCCNc1nc(-c2ccccc2)nc2c1oc1ccccc12 | 8.8% (inactive) |
| COc1ccc(C(=O)Nc2nncs2)c(OC)c1 | 21.1% (inactive) |
| CC(C)CNC(=S)Nc1ccc(F)cc1 | 31.5% (inactive) |
| c1ccc(-c2nc(NCc3ccco3)c3ccccc3n2)cc1 | 6.1% (inactive) |
| Cc1cc(C)c2nc(NC(=O)c3ccc4c(c3)OCO4)sc2c1 | 4.5% (inactive) |
| Cc1ccc(-c2cc(C(=O)N/N=C/C=C/c3ccco3)c3ccccc3n2)cc1C | 55.7% [at 5 µM] (active) |
| COc1cc(SC)ccc1C(=O)Nc1cc(C)ccn1 | 53.7% [at 5 µM] (active) |
| COc1ccc(/C(C)=N/N2CCOCC2)c(O)c1 | -10.1% (inactive) |

| SMILES | cell killing (% activity) |
| --- | --- |
| COc1ccc(CNC(=O)C(Cc2ccccc2)n2cccc2)cc1 (stereo unspecified) | -1.5% (inactive) |
| O=C(OCC1O[C@@H](OC(=O)c2cc(O)c(O)c(O)c2)[C@@H](OC(=O)c2cc(O)c(O)c(O)c2)[C@@H](OC(=O)c2cc(O)c(O)c(O)c2)[C@@H]1OC(=O)c1cc(O)c(O)c(O)c1)c1cc(O)c(O)c(O)c1 (stereo partly specified) | -9.9% (inactive) |
| COc1ccc(C(=O)/C=C/Nc2ccccn2)cc1 | 74.5% [at 5 µM] (active) |
| Cc1ccc(SCC(=O)c2sc(-c3ccccc3)nc2C)cc1 | 8.5% (inactive) |
| Cc1nonc1C(=O)N/N=C/c1ccc(O)cc1 | -5.1% (inactive) |
| NC(=O)COC(=O)/C=C/c1ccc2ccccc2n1 | 14.6% (inactive) |
| COc1ccc(OC)c(NC(=O)N[C@H](Cc2ccccc2)C(=O)NN)c1 | -4.7% (inactive) |
| Cc1sc2nc(COC(=O)C(NC(=O)c3ccc(Cl)cc3Cl)C(C)C)[nH]c(=O)c2c1C (stereo unspecified) | 2.9% (inactive) |
| COc1ccc(C(=O)ON=C2c3ccccc3-c3ccccc32)cc1OC | 8.6% (inactive) |
| NCCCC[C@@H]1NC(=O)[C@H](CCC(=O)O)NC(=O)c2cc([N+](=O)[O-])cc(I)c2NCC[C@@H](C(N)=O)NC1=O | -6.5% (inactive) |
| COC(=O)c1ccc(COc2cc([N+](=O)[O-])cc3cccnc23)cc1 | -4.2% (inactive) |
| CCOc1ccc(CN2CCN(Cc3ccon3)CC2CCO)cc1 (stereo unspecified) | 8.1% (inactive) |
| CC(C)C(C)(C#N)NC(=O)CSc1nc2scc(-c3ccccc3)c2c(=O)[nH]1 (stereo unspecified) | 22.3% (inactive) |
| CC[C@@H](C)[C@@H](C(=O)N1CCN(C(=O)OC(C)(C)C)CC1)n1cc(CCC(=O)O)nn1 | 19% (inactive) |
| Cc1ccnc(NC(=O)Cn2ccc([N+](=O)[O-])n2)c1 | -4.4% (inactive) |
| Nc1ncc(-c2cc3ccccc3oc2=O)s1 | 11.4% (inactive) |
| COc1ccc(CCNC2=CC(=O)CC(C)(C)C2)cc1 | 14.5% (inactive) |
| O=c1oc(/C=C/c2ccccc2)nc2ccccc12 | 53% [at 5 µM] (active) |
| CN1C(=O)/C(=C/C=C2\SCCN2C)OC1=S | 7.1% (inactive) |
| Cc1ccc(C(=O)N/C(=C\c2ccco2)C(=O)NC2CCS(=O)(=O)C2)cc1 (stereo unspecified) | 9.8% (inactive) |
| CCOc1ccc(/C=N/Nc2nncc(-c3ccccc3)n2)cc1OC | -7.3% (inactive) |

| SMILES | cell killing (% activity) |
| --- | --- |
| O=C(Nc1n[nH]c(C(F)(F)F)n1)c1cccs1 | 2.7% (inactive) |
| Cc1c(C(=O)c2cccc([N+](=O)[O-])c2)c2ccccn2c1CCC#N | 33.6% (inactive) |
| CC(C)n1cnc2c(Nc3cccc(Cl)c3)nc(N(CCO)CCCO)nc21 | 8.8% (inactive) |
| COc1cccc(-c2cc(C(=O)N/N=C/c3ccc(OC)c(COC(C)=O)c3)c3ccccc3n2)c1 | 4.5% (inactive) |
| O=C(/C=C/c1ccccc1)Oc1coc(CSc2ncccn2)cc1=O | 5.1% (inactive) |
| CN(Cc1ccccc1)Cc1ccccc1F | 10.6% (inactive) |
| Clc1ccc2nc(-c3ccccc3)nc(C(Cl)Cl)c2c1 | 79.2% [at 5 µM] (active) |
| CCOC(=O)c1c(C)[nH]c2c1-c1ccccc1C(=O)C2=O | 96.5% [at 5 µM] (active) |
| O=c1c(-c2ccccc2)cnc2n1CCS2 | -3.9% (inactive) |
| O=S(=O)(NCC1CCCO1)c1cnc(Cl)c(Cl)c1 (stereo unspecified) | -24.2% (inactive) |
| COc1cccc(C(=O)n2ccc(-c3cccs3)n2)c1 | -11.4% (inactive) |
| O=C(Cc1cccs1)N/N=C/c1ccc(OCc2ccccc2)cc1 | 20% (inactive) |
| CCC/C(C)=N\Nc1nc2c(c(=O)n(C)c(=O)n2C)n1C | 8% (inactive) |
| Nn1c(SCC(=O)NC2CCCC2)nnc1-c1ccccc1F | 2.5% (inactive) |
| COC(C(=O)Nc1ccc(S(=O)(=O)Nc2ccc(C)c(C)c2)cc1)c1ccccc1 (stereo unspecified) | 19.1% (inactive) |
| c1ccc(-c2noc(-c3cccs3)n2)nc1 | 31.1% (inactive) |
| CCOc1ccc(-c2ccc(SCC(=O)N3CCOCC3)nn2)cc1 | 56.9% [at 5 µM] (active) |
| CCCCSc1nnc2c(n1)OC=Nc1ccccc1-2 | 11.9% (inactive) |
| O=C(Nc1ccccc1)C1CC(=O)n2c(nc3ccccc32)N1 (stereo unspecified) | 1.1% (inactive) |
